An excerpt weighted towards active compounds, which were near 7.4% of everything screened.
Luciferase inh = inhibitors of firefly (Photinus pyralis) luciferase. purified P. pyralis luciferase, luminescence, biochemical. P08659. Potency, µM (series often up to 115 µM), usual class: inhibitors. hit rate 2.5% among 76,000; note: nearly all actives have a fitted effect of over 65% in size
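Purified 10nM P. pyralis luciferase with 10uM D-luciferin and 10uM ATP in 50mM Tris acetate pH 7.5, 10mM Mg acetate, 0.01% Tween-20, 0.05% BSA. qHTS titration; luminescence read by CCD imager.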
SNCA expr inh = SNCA gene expression inhibition; HEK-293 SNCA-luciferase knock-in, luminescence, 24 h; Potency, µM (highest dose often 57.2 µM), without a hit: at the top dose activity change, negative = inhibition, most hits filed as inhibitors; hit rate 0.17% among 140,000;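 note: plate controls were DMSO cells for no effect and cell-free wells for full effect; nearly all actives have a fitted effect of over 45% in size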
HEK cytotox = cytotoxic compounds in HEK 293 cells | hit rate 6.6% among 94,000 | Potency, µM (top dose mostly 115 µM), for the others: at the top dose activity change, negative = cytotoxicity, usual class: inhibitors | HEK 293 viability, ATP luminescence (CellTiter-Glo), 48-72 h; note: nearly all actives have a fitted effect of over 60% in size
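Viability of HEK 293 cells, plated at 250 cells/well, was judged by cellular ATP after compound treatment for 48 or 72 hr. Luminescence was imaged 10 min after CellTiter-Glo addition at room temperature.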
NIH3T3 tox = kills NIH 3T3 cells; AID 1345082; Potency, µM (top dose mostly 96.7 µM), without a hit: at the top dose activity change, negative = cytotoxicity, hits mostly inhibitors; NIH 3T3 viability, CellTiter-Glo ATP luminescence, 48-72 h; hit rate 4.3% among 94,000; note: nearly all actives have a fitted effect of over 55% in size
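Luminescent ATP readout (CellTiter-Glo, 10 min RT) after 48 or 72 hr compound exposure of NIH 3T3 cells seeded at 400 cells/well in 1536-well format; quantitative HTS.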
SNCA viab count = cell viability loss counter-screen. HEK-293-SNCA-luc viability, GF-AFC fluorescence, 24 h. Potency, µM (highest dose often 57.1 µM), for the others: top-dose activity change, negative = cytotoxicity, hits mostly cytotoxic. hit rate 0.12% among 150,000;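 note: 0% = DMSO-treated cells and -100% = medium-only wells without cells; nearly all actives have a fitted effect of over 30% in size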
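HEK-293-SNCA-luc cells (1500/well) plated 24 h, then exposed 24 h to a dilution series; GF-AFC added 30 min at 37C, fluorescence 405/540 nm; normalised to medium-only and DMSO wells, Hill fit.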
NPR1 antag = human Npr1 receptor antagonism. P16066. HEK293 hNpr1 GloSensor cGMP, ANP-stimulated luminescence. Potency, µM (series often up to 46.3 µM), without a hit: at the top dose activity change, negative = inhibition, actives largely listed as inhibitors. hit rate 1.6% among 76,000. AID 1347048; calls by dose curve; note: nearly all actives have a fitted effect of over 60% in size
Target sequence (P16066 whole entry, looked up): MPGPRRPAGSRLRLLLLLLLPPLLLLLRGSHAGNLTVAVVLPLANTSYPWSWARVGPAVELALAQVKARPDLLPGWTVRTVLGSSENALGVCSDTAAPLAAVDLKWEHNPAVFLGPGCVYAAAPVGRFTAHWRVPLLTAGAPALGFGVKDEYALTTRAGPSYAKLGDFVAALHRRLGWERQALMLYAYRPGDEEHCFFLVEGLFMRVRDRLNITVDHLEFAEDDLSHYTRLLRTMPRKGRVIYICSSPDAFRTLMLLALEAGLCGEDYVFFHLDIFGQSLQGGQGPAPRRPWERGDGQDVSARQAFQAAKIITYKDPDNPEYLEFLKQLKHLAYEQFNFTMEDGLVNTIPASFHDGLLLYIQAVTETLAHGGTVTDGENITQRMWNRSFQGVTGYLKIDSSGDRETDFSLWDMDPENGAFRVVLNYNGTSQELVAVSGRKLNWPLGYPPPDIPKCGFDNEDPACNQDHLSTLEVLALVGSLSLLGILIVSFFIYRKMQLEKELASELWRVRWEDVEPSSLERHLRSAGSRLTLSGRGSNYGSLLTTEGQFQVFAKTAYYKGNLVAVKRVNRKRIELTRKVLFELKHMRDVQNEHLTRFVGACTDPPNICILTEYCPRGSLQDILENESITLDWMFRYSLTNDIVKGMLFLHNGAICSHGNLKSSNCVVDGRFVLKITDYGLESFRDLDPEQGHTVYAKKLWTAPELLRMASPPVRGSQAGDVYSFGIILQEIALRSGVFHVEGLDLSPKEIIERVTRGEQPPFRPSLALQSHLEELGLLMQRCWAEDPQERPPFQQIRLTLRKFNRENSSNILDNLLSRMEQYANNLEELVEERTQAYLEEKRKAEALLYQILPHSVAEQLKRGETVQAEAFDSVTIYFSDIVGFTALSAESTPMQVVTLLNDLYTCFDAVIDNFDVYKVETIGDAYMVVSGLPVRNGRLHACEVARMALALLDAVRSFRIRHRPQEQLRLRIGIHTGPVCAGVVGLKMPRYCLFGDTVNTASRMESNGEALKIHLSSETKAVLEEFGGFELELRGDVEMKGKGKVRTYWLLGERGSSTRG
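HEK293 cells stably expressing human Npr1 and cGMP GloSensor pGS-40F, loaded 2 h with 2% GloSensor reagent, given compound 30 min at room temperature. Luminescence read before and 20 min after 0.1 nM hNppA.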
* = called active by the depositor; i = inactive; ? = inconclusive; · = no result shown; ! = repeats disagree; [ ] = dose if it differs, or a comment. Unless noted, calls come from the whole dose curve; as a rule, active = well fitted curve in the direction sought with a large enough effect; inconclusive = small, poorly fitted or top-dose-only effect, or another doubt; inactive = no such curve, though single readings can be large; an effect the other way counts as inactive or inconclusive. Unless noted, % is set by controls: 0 for no effect and ±100 for the full control effect; potency is the fitted concentration of half-maximal effect.

SMILES | Luciferase inh | SNCA expr inh | HEK cytotox | NIH3T3 tox | SNCA viab count | NPR1 antag
Cc1ccc(NC(=O)c2cc3n(n2)CC(c2ccc(Cl)cc2)OC3)cc1 (stereo not given) | i | -21.3% | ? | ? | 0.7% | ?
COc1cccc(-c2ncc3c(n2)OCCN(c2cccc(C(F)(F)F)c2)C3=O)c1 | 2µM* | -15.8%[87.6 µM] | ? | ? | -17.6%[87.6 µM] | -23.8%[70.6 µM]
CC1(C(=O)NCc2cccnc2)CCCc2cnc(Nc3ccccc3)nc21 (stereo not given) | i | -27.3%[87.6 µM] | -28.0%[172 µM] | ? | -28.1%[87.6 µM] | 4.7%[70.6 µM]
CCNc1nccc(N2CCC(CC(=O)NCc3ccccc3F)CC2)n1 | i | ? | 39.8µM* | ? | -20.8% | -7.8%
Cc1cnc(CC2CCN(S(=O)(=O)c3ccc4c(c3)CCC4)C2)n1CC1CC1 (stereo not given) | i | -5.2% | 50.1µM* | ? | -24.5% | ?
O=C1CO[C@H]2CN(c3nccc(C(F)(F)F)n3)C[C@H]2N1Cc1ccc(F)cc1 | i | 24.2%[87.6 µM] | 100µM* | ? | -2.2%[87.6 µM] | -0.7%[70.6 µM]
CCC(CC)C(=O)Nc1ccc([C@@H](O)[C@H]2COCC(=O)N2Cc2ccccc2OC)cc1 | i | 15.6% | -26.0% | -13.6% | -1.8% | 0.2%
COc1ccc(CC(=O)Nc2ccc(=O)n3c2[C@@H]2C[C@@H](CN(C(=O)Nc4ccc(F)cc4)C2)C3)cc1 | i | 1.7% | i | ? | -3.1% | 0.9%
CS(=O)(=O)N1CCC(OC2CCN(C(=O)Nc3cccc(Cl)c3F)CC2)CC1 | i | -18.5% | ? | -28.2% | -2.7% | -19.1%
Cc1cc(C(=O)N2CCC(Oc3cccnc3)C2)n(C)n1 (stereo not given) | i | -13.5% | -0.4% | 0.5% | -0.3% | -1.9%
O=C(NCc1cccs1)C1CCCCN1Cc1ccc(-c2cccs2)cc1 (stereo not given) | · | ? | 31.6µM* | 28.2µM* | -12.6% | ·
O=C(c1n[nH]c2c1CCCC2)N1CCC2(CC1)N=C(c1ccccc1)NO2 | 28.2µM* | 89.2% | ? | -15.9% | -5.6% | -24.0%
CC(=O)NC1(C)CCN(Cc2ccc(Nc3ccccc3)cc2)C1 (stereo not given) | ? | 140.3%[87.6 µM] | ? | ? | 0.7%[87.6 µM] | 1.5%[70.6 µM]
COc1cccc(Nc2ccc3c(n2)C(C)(C(=O)NCc2ccco2)CN(C)C3)c1 (stereo not given) | i | 6.2%[87.6 µM] | ? | ? | -9.0%[87.6 µM] | -14.7%[70.6 µM]
COc1ccc(CCNC(=O)C2CCCN(Cc3cccc(-c4cccc(C)c4)c3)C2)cc1 (stereo not given) | · | -25.9% | 22.4µM* | ? | -5.3% | ·
CCc1noc([C@@H]2CC(F)(F)CN2C(=O)c2ccoc2C)n1 | 35.5µM* | 120.4% | ? | -8.9% | 3.3% | -4.0%
COc1ccc(NC(=O)O[C@@H]2CO[C@H]3[C@@H]2OC[C@@H]3Nc2nccc(-c3cccs3)n2)cc1 | ? | 35.0% | 0.2% | -0.6% | -0.8% | 6.4%
O=c1cc(N2CCOCC2)oc2c(-c3cccnc3)nccc12 | i | 7.6%[87.6 µM] | -9.0%[172 µM] | 79.4µM* | 6.1%[87.6 µM] | 5.9%[70.6 µM]
O=C(N1CCC(Cc2nc(-c3ccc(F)cc3)no2)CC1)C1(c2ccccc2)CC1 | i | -19.1% | ? | ? | 4.4% | ?
O=C(Cn1ccn2nc3c(c2c1=O)CCCCC3)Nc1ccccc1F | 44.7µM* | ? | -26.1% | -10.2% | -14.2% | 0.1%
O=C(c1nc2c(o1)CCN(Cc1ccc3c(c1)CCO3)CC2)N1CCOCC1 | i | 6.8%[87.6 µM] | ? | -28.1%[138 µM] | 1.1%[87.6 µM] | -0.8%[70.6 µM]
Cc1cc(CNC(=O)[C@@H]2CCC[C@@H](NC(=O)c3ccc(C#N)cc3)CN(C)C(=O)C2)no1 | i | 10.8% | i | i | 3.9% | -2.9%
c1ccc(Oc2ccc(Nc3cnc4ccc(N5CCOCC5)nn34)cc2)cc1 | i | ? | ? | 44.7µM* | 6.7%[87.6 µM] | ?

Assay outcomes from PubChem.
